{"source": "PubChem BioAssay (NCI)", "note": "Compounds without any hit were thinned out: in the full panel of roughly 83,000, 20% have a hit.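 A percent growth of 40 corresponds to 60% growth inhibition; 0 means no net growth; -100 means all cells died. Active threshold: below 10.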 Unmarked numbers belong to inactive results. Active and inactive are the calls of the source."}
{"tested_on": "NCI-H522 lung", "experiment": "NCI-60 one-dose screen, 48 h (100 = growth as untreated, 0 = no growth, -100 = all killed)", "conditions": "10 µM unless noted"}
{"smiles": "O=C1c2cc3c(cc2-c2c1c1ccc(F)cc1c(=O)n2C[C@H](O)[C@@H](O)[C@H](O)CO)OCO3", "growth": "-22.1% (active)"}
{"smiles": "O=C(Nc1cccc2[nH]c(C(F)(F)F)nc12)c1ccc(-n2cnnn2)cc1", "growth": "57.3%"}
{"smiles": "Fc1ccc(CNc2cccc3[nH]c(C(F)(F)F)nc23)cc1", "growth": "79.7%"}
{"smiles": "O=C1c2cc3c(cc2-c2c1c1ccc(F)cc1c(=O)n2CCCNCCO)OCO3", "growth": "-53.9% (active)"}
{"smiles": "N#CN1CC[C@H](C(=O)Nc2cc3cc(C(N)=O)ccc3cn2)C1", "growth": "-50% (active)"}
{"tested_on": "A549/ATCC NSCLC", "experiment": "NCI-60 one-dose screen, 48 h (100 = growth as untreated, 0 = no growth, -100 = all killed)", "conditions": "10 µM unless noted"}
{"smiles": "COc1cccc(/C=C2\\Oc3cc(OCCN4CCCC4)ccc3C2=O)c1", "growth": "99%"}
{"smiles": "COc1ccc(-c2nc3ccc(-c4nc5ccc(N6CCN(c7ccncc7)CC6)cc5[nH]4)cc3[nH]2)cc1OC", "growth": "80.7%"}
{"smiles": "Cc1ccc(C2=NN3C(C2)c2cc(Br)ccc2OC32CCN(Cc3ccccc3)CC2)o1", "note": "(stereo not given)", "growth": "96.3%"}
{"smiles": "COc1cc2c(cc1-c1c(C)noc1C)ncc1nc(-c3ccccn3)n([C@H](C)COC(F)F)c12", "growth": "39%"}
{"smiles": "Cc1oc(-c2ccc(Cl)cc2Cl)cc1C(=O)Nc1nccs1", "growth": "51.8%"}
{"smiles": "COc1ccc2c(c1)c(-c1nonc1-c1cn(C)c3ccccc13)cn2C", "growth": "30.3%"}
{"smiles": "COC(=O)c1ccc(NC(=O)c2ccc(-c3cccc([N+](=O)[O-])c3)o2)cc1", "growth": "108%"}
{"smiles": "COc1cccc(C2=NN3C(C2)c2cc(Br)cc(OC)c2OC32CCN(Cc3ccccc3)CC2)c1", "note": "(stereo not given)", "growth": "102%"}
{"smiles": "O=C1c2cc3c(cc2-c2c1c1cc(F)c(F)cc1c(=O)n2CCCn1ccnc1)OCO3", "growth": "-93.5% (active)"}
{"smiles": "Cc1ccc2c(C(C[N+](=O)[O-])c3ccccc3F)c(-c3ccccc3)[nH]c2c1", "note": "(stereo not given)", "growth": "35.2%"}
{"smiles": "Cc1ccccc1COc1ccc(-c2onc(C)c2-c2ccc(Cl)cc2)cc1", "growth": "49.3%"}
{"smiles": "COC[C@H](C)n1c(C2CCOCC2)nc2cnc3cc(-c4c(C)noc4C)c(OC)cc3c21", "growth": "45.6%"}
{"smiles": "C#CCOc1ccc2ncnc(NCc3cccc(NC(=O)CCl)c3)c2c1", "growth": "50.4% [8.25 µM]"}
{"smiles": "COc1cc(-c2nn(C)nc2-c2cc3ccccc3s2)cc(OC)c1OC", "growth": "23.3%"}
{"smiles": "O=C1NC(=S)N[C@H]1CC(=O)n1cnc2ccccc21", "growth": "105%"}
{"smiles": "O=S(=O)(Nc1ccc(I)cc1F)c1ccc(-c2cnc(C3CC3)o2)cc1", "growth": "50.6%"}
{"smiles": "CC[C@@H](C(=O)[C@@H](C)[C@@H](O)[C@H](C)[C@@H]1O[C@@H]([C@@H](CC)C(=O)O)CC[C@@H]1C)[C@H]1OC2(C=C[C@@H](O)[C@]3(CC[C@@](C)([C@H]4CC[C@](O)(CC)[C@H](C)O4)O3)O2)[C@H](C)C[C@@H]1C", "note": "(stereo not given in full)", "growth": "11.9%"}
{"smiles": "CCOC(=O)c1csc(NC(=O)COc2cccc(/C=C3\\CSc4ccccc4C3=O)c2)n1", "growth": "97.2%"}
{"smiles": "CN1CCN(c2ccc3nc(-c4ccc(OCCCCN5CCN(CCCCN6C(=O)c7cccc8cccc(c78)C6=O)CC5)cc4)[nH]c3c2)CC1", "growth": "57.1%"}
{"smiles": "Cc1ncc(C(=O)Nc2ccc(CN3CCN(C)CC3)c(C(F)(F)F)c2)cc1C#Cc1cnc2cccnn12", "growth": "-2.38% (active)"}
{"smiles": "Cc1nc2c3c(-c4ccccc4)c(-c4ccccc4)oc3ncn2n1", "growth": "101%"}
{"smiles": "O=C(N/N=C/c1ccccc1O)c1ccccc1Nc1ccnc(C(F)(F)F)c1", "growth": "10.4%"}
{"smiles": "COC(=O)[C@]12CCC(C)(C)C[C@H]1[C@H]1C(=O)C[C@@H]3[C@@]4(C)c5c([nH]c6ccccc6c5=O)C(C)(C)[C@@H]4CC[C@@]3(C)[C@]1(C)CC2", "growth": "34.8%"}
{"smiles": "COc1ccc(-c2n[nH]nc2-c2csc3ccccc23)cc1OC", "growth": "31.9%"}
{"smiles": "O=C1c2ccccc2C(=O)c2c(N=Nc3[nH]c(=S)[nH]c3O)cccc21", "growth": "24.3%"}
{"smiles": "Cn1c(NCCc2ccc(O)c(O)c2)nc2c1c(=O)n(Cc1ccc(Br)cc1)c(=O)n2C", "growth": "83.9%"}
{"smiles": "Cc1ccc(/C=C2\\SC(=S)N(CC(=O)NCCCN3CCOCC3)C2=O)cc1", "growth": "102%"}
{"smiles": "Cc1ccc(C2Oc3ccccc3C3CC(c4cccs4)=NN32)cc1", "note": "(stereo not given)", "growth": "103%"}
{"smiles": "C=CC(=O)Nc1cccc(-c2nc(SC)nc(NCCc3ccc(OC)c(OC)c3)c2C#N)c1", "growth": "46.9%"}
{"smiles": "Cc1nc(/N=C(\\N)NC(=O)Nc2cccc([N+](=O)[O-])c2)sc1C", "growth": "89.1%"}
